In PubChem BioAssay (NCI):
The panel holds about 83,000 compounds, 20% with a hit somewhere; the sample as a whole holds those more often.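 Single-dose data. Exposure time 48 hours. Values below 10 considered active.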 The source made the active and inactive calls.

Each molecule was assayed on UO-31 renal (assay: NCI-60 one-dose screen, 48 h (100 = growth as untreated, 0 = no growth, -100 = all killed)). Settings: 10 µM unless noted.

Row | SMILES | growth
1 | N=C(N)c1ccc(-c2ccc(-c3ccco3)o2)cc1F | -57.2% (active)
2 | CCOC(=O)Cn1c(-c2nonc2NC(=O)c2ccccc2F)nc2ccccc21 | 54.5% (inactive)
3 | CC(C)OC1OC(OC(C)C)C(OC(C)C)OC1OC(C)C (configuration not stated) | 92.5% (inactive)
4 | Cc1nn(-c2ccccc2)c2nc3c(nc12)C1=NCCN1C(c1ccc(Cl)cc1)N3 (configuration not stated) | 59.2% (inactive)
5 | COc1ccc(-c2ccc(-c3ccc(C(=N)N)s3)s2)cc1 | -71.4% (active)
6 | N=C(N)c1ccc(-c2ccc(-c3cccs3)s2)cc1F | -89.7% (active)
7 | Cc1csc(N/N=C/c2ccncc2)n1 | 95% (inactive)
8 | CCCCCCCCCCCCCCCC1=NCCN1 | 64.5% (inactive)
9 | CCS(=O)(=O)Nc1cccc(Nc2c3cccc(C)c3nc3c(C)cccc23)c1OC | 10.7% (inactive)
10 | N/C(=N\O)c1ncc(-c2ccc(C(F)(F)F)cc2)c(NC2CCCCCC2)n1 | -92.1% [100 µM] (active)
11 | N/N=C(\C(=N\N)c1ccccc1)c1ccccc1 | 73.6% (inactive)
12 | COc1cc(/C=C/c2cc(/C=C/c3ccc(O)c(OC)c3)n(C(=O)Nc3ccc(F)c(Cl)c3)n2)ccc1O | -17% (active)
13 | Cc1cc(Nc2c3ccccc3nc3ccccc23)ccc1NS(C)(=O)=O | 22.7% (inactive)
14 | O=C(CC(=O)c1ccccc1F)Nc1ccc([N+](=O)[O-])cc1 | 89.3% (inactive)
15 | CCCCCCCCCCCC1=NC(C)(C)CN1CCO | 68.3% (inactive)
16 | COc1cc2ccc(C(C)=O)cc2cc1OC | 72.4% (inactive)
17 | Cc1ccccc1Nc1n[nH]c(Cc2ccccc2)n1 | 86% (inactive)
